Reference: the supplement of paper PMC6555819

Tested on: PPARg DBDmut IVT, anti-PPARg (DBD mutation: PPARg1 K132A/R137A, NR concentration 270 nM)
Experiment: PBM binding z-score (relative to random genomic background probes); higher = stronger binding; sequences stand for … in GC…GCGATTGACAGCGTAGAATGAAGG
In short: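 Ligand-free nuclear receptor dimers were bound for 1 h to custom Agilent 4×180K protein-binding microarrays. Detection used antibodies against each partner (one per run). Binding z-scores rest on regression-normalized fluorescence, with random background probes as the reference.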

Question: CAAACTAGGTTAAGAGGTCAAAGTCCGCTTCCCG was tested. Which PBM binding z-score did it give?
Answer: 2.44

Question: For CGTCCAAGGTCAGCAGGTCCGTGAAAGCGACGTG, which PBM binding z-score is on record?
Answer: -1.09

Question: How did the PBM binding z-score turn out when CGTCATAGTTCAACTAAGGTAACGTAAAGCACGC was run?
Answer: 1.14

Question: How did the PBM binding z-score turn out when ACCTCTAGGTAAAAGTTCAGTGAATCCCGAGGAT was run?
Answer: 0.231

Question: GCATATAGGTAATACAAGGTGAAAGCCCGATTGT was tested. Which PBM binding z-score did it give?
Answer: 0.358

Question: For CGAACTAGGTCATTGACAGTACAGTGAATAGTAA, which PBM binding z-score is on record?
Answer: 2.28

Question: AGTCAAAGTTCATTAGGTAACGTAAGATTCAGCT was tested. Which PBM binding z-score did it give?
Answer: 1.88

Question: TCTTGTAGATCAACCGGAGGTTAAGAAAGATCGA was tested. Which PBM binding z-score did it give?
Answer: 0.343

Question: For CGAACTAGGTCAGAACAGGCCAGTGAAGGATGAT, which PBM binding z-score is on record?
Answer: -0.348

Question: ATCTCTAGGTAAGACTCAGTTCAGTTAAGAACGC was tested. Which PBM binding z-score did it give?
Answer: 0.801

Question: How did the PBM binding z-score turn out when AGAATGAGCTTACCAAAGATCAGGGAAACGCTTG was run?
Answer: -0.198

Question: How did the PBM binding z-score turn out when GATACAGGATCAAGGCCAGAGTACGCGTATTGAT was run?
Answer: 0.288

Question: CGAACTAGGTCAGAACAGGACTGTGAAGGATGAT was tested. Which PBM binding z-score did it give?
Answer: 0.194

Question: For GCTGCTAGGGCAACTGATGGTCAGCTAAAGCTCG, which PBM binding z-score is on record?
Answer: -1.08

Question: How did the PBM binding z-score turn out when CTCGAAAGGTCGTGCTCGGGTGAGTATACCAAAC was run?
Answer: -0.339

Question: For GCTTGTAGATCAAGGTTAAGACAGACTAAGCTAA, which PBM binding z-score is on record?
Answer: -0.149

Question: TCTATTAGCTGATTAGGGCAACCGAAACAGCGGA was tested. Which PBM binding z-score did it give?
Answer: 0.319

Question: ACTTACGGGTCAAAGAGGTTATAGCACGCGTATA was tested. Which PBM binding z-score did it give?
Answer: 1.26

Question: How did the PBM binding z-score turn out when TCTAGTTGGTCAAAGGACACACACTCGAAATGCG was run?
Answer: 0.871

Question: With GCTGCTAGCTCAGGTTGGTCAGCTAACGGGTACG as the sequence, how does the PBM binding z-score read?
Answer: -1.62

Question: For GCTGCTAGGTCAACTGATGGGCAGCTAAAGCTCG, which PBM binding z-score is on record?
Answer: -0.478

Question: With CGGACTGGGGCATAAGGTTACCATAAGCCAGCCC as the sequence, how does the PBM binding z-score read?
Answer: 1.32

Question: For CCTACTGGGCCAAAGGTCATTGCTTCCAATGCTC, which PBM binding z-score is on record?
Answer: 0.248

Question: Which PBM binding z-score does the source give for TCTATCAGTTGATTAGGGCAACCGAAACAGCGGA here?
Answer: 0.547

Question: How did the PBM binding z-score turn out when TCGAGTAGGTGAGGGGCATTCAGAATGGCGTCGA was run?
Answer: 0.0293

Question: For CCGAATGGGGCATAAGGTTACCATAAGCCAGCCC, which PBM binding z-score is on record?
Answer: -1.15

Question: For CGTCCAAGGTCAATGCTAGGTCCGTGAAAGCATT, which PBM binding z-score is on record?
Answer: -0.534

Question: With CCGACTGGGGCAGAAAGGTTATCATACCATCCGG as the sequence, how does the PBM binding z-score read?
Answer: -1.06

Question: Which PBM binding z-score does the source give for AGAATGAGGTTACCAAAGAGCAGGGAAACGCTTG here?
Answer: -0.0129

Question: TCTTGTAGAGCAGCAGGTTAAGAAAGCTGGCCAA was tested. Which PBM binding z-score did it give?
Answer: -1.03

Question: Which PBM binding z-score does the source give for CAAACTAGATCACAGAGGTCAAAGTCCGTGCGTA here?
Answer: 1.1

Question: For CCTACAGGGCCATTCAGAGGTCATTGATCATATG, which PBM binding z-score is on record?
Answer: -0.38

Question: Which PBM binding z-score does the source give for CGAACTAGCTCATTGACAGGACAGTGAATAGTAA here?
Answer: 0.24

Question: GGAACGAGGGCATTCGGGTTGATAGCATGGCGAT was tested. Which PBM binding z-score did it give?
Answer: -0.376

Question: For CTCGAAAGGTCCTGCTCAGGTGAGTATACCAAAC, which PBM binding z-score is on record?
Answer: -0.54

Question: With AGAATGAGGATATACGTAGATCAGGGAAGAAAGT as the sequence, how does the PBM binding z-score read?
Answer: 0.805

Question: How did the PBM binding z-score turn out when ATCGAAAGGTCTAGGTGAGTATAGAGAAAGGGAA was run?
Answer: 0.731

Question: Which PBM binding z-score does the source give for TTACCAAGGTGAGCTGAGGTCGTTGATCCAACTC here?
Answer: -0.723

Question: GATACAGAGTCAAGGCCAGAGTACGCGTATTGAT was tested. Which PBM binding z-score did it give?
Answer: -0.418

Question: With CGTCCAAGGTCAGAGAGATCAGTGAATGCCGAGT as the sequence, how does the PBM binding z-score read?
Answer: -0.28
